{
  "source": "PubChem BioAssay (NCATS)",
  "note": "Records with an inconclusive call do not appear. Active and inactive are the calls of the source. Unless noted, calls come from the whole dose curve; as a rule, active = well fitted curve in the direction sought with a large enough effect; inconclusive = small, poorly fitted or top-dose-only effect, or another doubt; inactive = no such curve, though single readings can be large or run the other way.",
  "data": [
    {"assay": "qHTS Assay for Identifying Gametocytocidal Compounds (AID 743244); note: potency is the fitted concentration of half-maximal effect;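 for max response: % is set by controls: 0 for no effect and ±100 for the full control effect; actives lower the fluorescent signal which means gametocytes are killed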", "conditions": "P. falciparum 3D7 stage III-V gametocytes, alamarBlue, 72 h; max response: stronger effect = lower value", "in_short": "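A resazurin-based viability read-out was applied to mature P. falciparum gametocytes: 72 h compound treatment, then 24 h dye incubation, with falling fluorescence signalling gametocytocidal effect.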", "values": [
      {"smiles": "O=C1OC(CN2CCOCC2)CN1/N=C/c1ccc([N+](=O)[O-])o1", "note": "(stereo not given)", "max response": "-7.98% (inactive)"},
      {"smiles": "CCc1oc2ccccc2c1C(=O)c1cc(I)c(O)c(I)c1", "max response": "0.665% (inactive)"},
      {"smiles": "O=C(Nc1ncc([N+](=O)[O-])s1)c1cccs1", "max response": "35.1% (inactive)"},
      {"smiles": "CCOC(=O)c1c(N)sc2c1CCN(Cc1ccccc1)C2", "Potency": "11.2 µM (active)"},
      {"smiles": "N/C(=N\\N=C\\c1ccc(Cl)cc1)N/N=C/c1ccc(Cl)cc1", "max response": "0.563% (inactive)"},
      {"smiles": "CC(=O)N[C@@H](CCC(=O)O)C(=O)O", "max response": "-0.648% (inactive)"},
      {"smiles": "CC[C@H](c1ccc(O)cc1)[C@@H](CC)c1ccc(O)cc1", "max response": "11.9% (inactive)"},
      {"smiles": "O=C(Nc1ccccc1)OCC(CN1CCCCC1)OC(=O)Nc1ccccc1", "note": "(stereo not given)", "max response": "3.58% (inactive)"},
      {"smiles": "COP(=O)(OC)OC(c1ccc(Cl)cc1)P(=O)(OC)OC", "note": "(stereo not given)", "max response": "0.577% (inactive)"},
      {"smiles": "Oc1ccc(Cl)cc1Cc1cc(Cl)ccc1O", "max response": "0.972% (inactive)"},
      {"smiles": "NS(=O)(=O)c1cc(C(=O)O)cc(N2CCCC2)c1Oc1ccccc1", "max response": "-3.9% (inactive)"},
      {"smiles": "CCC(C(=O)OCCOCCN(CC)CC)c1ccccc1", "note": "(stereo not given)", "max response": "6.25% (inactive)"},
      {"smiles": "C/C=C/C=N/NC(=O)c1ccncc1", "max response": "-5.06% (inactive)"},
      {"smiles": "C[C@H]1O[C@@H](O[C@H]2CC[C@@]3(C)[C@H](CC[C@@H]4[C@@H]3C[C@@H](O)[C@]3(C)[C@@H](C5=CC(=O)OC5)CC[C@]43O)C2)C[C@H](O)[C@@H]1O[C@H]1C[C@H](O)[C@H](O[C@H]2C[C@H](O)[C@H](O[C@@H]3O[C@H](CO)[C@@H](O)[C@H](O)[C@H]3O)[C@@H](C)O2)[C@@H](C)O1", "max response": "-0.158% (inactive)"},
      {"smiles": "CCNC(=O)NCc1cccc(Cl)c1", "max response": "8.55% (inactive)"},
      {"smiles": "Cc1cccc(C)c1NC(=O)c1ccccc1C(=O)O", "max response": "-7.1% (inactive)"},
      {"smiles": "C#C[C@]1(O)CC[C@H]2[C@@H]3[C@H](C)CC4=C(CCC(=O)C4)[C@H]3CC[C@@]21C", "max response": "-5.37% (inactive)"},
      {"smiles": "CCC(Cc1c(I)cc(I)c(N)c1I)C(=O)O", "note": "(stereo not given)", "max response": "3.24% (inactive)"},
      {"smiles": "CC(=O)NCCCCCC(=O)O", "max response": "-5.55% (inactive)"},
      {"smiles": "CCN(CC)CCOC(=O)C(Cc1cccc2ccccc12)CC1CCCO1", "note": "(stereo not given)", "max response": "7.43% (inactive)"},
      {"smiles": "C#C[C@]1(OC(C)=O)CC[C@H]2[C@@H]3CCC4=C/C(=N/O)CC[C@@H]4[C@H]3CC[C@@]21CC", "max response": "-2.23% (inactive)"}
    ]},
    {"assay": "qHTS profiling for inhibitors of Plasmodium falciparum (3D7) proliferation (AID 743322; call rule not given here;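 note: infected erythrocytes exposed to compound for 72 h before lysis; 100% = DMSO vehicle wells and 0% = 0.29 µM artemisinin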)", "conditions": "P. falciparum 3D7 proliferation; at 28.7 µM (top of the series) unless noted", "in_short": "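Erythrocytes infected with P. falciparum (0.3% parasitemia, 2.5% hematocrit) incubated with compounds 72 h at 37 C, 5% CO2. Lysis with saponin/Triton buffer containing SYBR Green I, overnight at room temperature in the dark; DNA fluorescence (485/535 nm) normalised to 0.29 uM artemisinin and DMSO.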", "values": [
      {"smiles": "CC(CNC1CCCCC1)OC(=O)c1ccccc1", "note": "(stereo not given)", "remaining parasite growth % (stronger effect = lower value)": "106% [at 9.63 µM]"},
      {"smiles": "C[N+]1(C)CCC(=C(c2ccccc2)c2ccccc2)CC1", "remaining parasite growth % (stronger effect = lower value)": "4.05% [at 18.4 µM]"},
      {"smiles": "CNCCCCOc1ccccc1Cc1ccccc1", "remaining parasite growth % (stronger effect = lower value)": "65.9%"},
      {"smiles": "O=C1C(=O)c2ccccc2C(O)=C1C1CCC(c2ccc(Cl)cc2)CC1", "note": "(stereo not given)", "remaining parasite growth % (stronger effect = lower value)": "9.76e-05%"}
    ]}
  ]
}
